Experimental data from PubChem BioAssay (NCI).
This is part of a sample that, as a whole, favours compounds with a hit. Of some 83,000 tested, about 20% had one in any assay.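 Results are percent growth after 48 hours of single-concentration exposure. 100 means growth as in untreated cells, lower positive values show inhibition; negative values down to -100 show cell death.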 Activity calls are given as the source filed them. How the source made its calls: active means growth percent below 10; inactive means the rest.

Legend:
Experiment in all cases: NCI-60 one-dose screen, 48 h (100 = growth as untreated, 0 = no growth, -100 = all killed)
Conditions in all cases: 10 µM unless noted
NCI-H23 lung = tested on: NCI-H23 lung
NCI-H226 lung = tested on: NCI-H226 lung
NCI-H322M lung = tested on: NCI-H322M lung
HOP-62 NSCLC = tested on: HOP-62 NSCLC
HOP-92 NSCLC = tested on: HOP-92 NSCLC
NCI-H522 lung = tested on: NCI-H522 lung
A549/ATCC NSCLC = tested on: A549/ATCC NSCLC
786-0 renal = tested on: 786-0 renal
COLO 205 colon = tested on: COLO 205 colon
DU-145 prostate = tested on: DU-145 prostate
K-562 leukemia = tested on: K-562 leukemia
MALME-3M melanoma = tested on: MALME-3M melanoma
MDA-MB-231 breast = tested on: MDA-MB-231 breast
RXF 393 renal = tested on: RXF 393 renal
SF-268 CNS = tested on: SF-268 CNS
SF-295 CNS = tested on: SF-295 CNS
SF-539 CNS = tested on: SF-539 CNS
UACC-257 melanoma = tested on: UACC-257 melanoma
M14 melanoma = tested on: M14 melanoma

Measured: growth

CCOC(=O)Cn1c(=O)c2c(c3ccccc3n2C)n2nnc(-c3ccccc3)c12
active: HOP-92 NSCLC -15.2%
inactive: NCI-H23 lung 102% | NCI-H226 lung 128% | NCI-H322M lung 115% | HOP-62 NSCLC 95.5% | NCI-H522 lung 92.6% | A549/ATCC NSCLC 106% | 786-0 renal 104% | COLO 205 colon 114% | DU-145 prostate 111% | K-562 leukemia 84.8% | MALME-3M melanoma 118% | MDA-MB-231 breast 103% | RXF 393 renal 108% | SF-268 CNS 95.2% | SF-295 CNS 110% | SF-539 CNS 102% | UACC-257 melanoma 102% | M14 melanoma 97.6%

COc1ccc(S(=O)(=O)n2c3ccccc3n3ncc(-c4nnc(C)o4)c23)cc1
active: COLO 205 colon 7.03% | RXF 393 renal -22.2% | SF-295 CNS 6.74% | SF-539 CNS -1.67%
inactive: NCI-H23 lung 31.7% | NCI-H226 lung 55.7% | NCI-H322M lung 49% | HOP-62 NSCLC 37.3% | HOP-92 NSCLC 66% | NCI-H522 lung 31.2% | A549/ATCC NSCLC 27.4% | 786-0 renal 42.7% | DU-145 prostate 22.8% | K-562 leukemia 15.4% | MALME-3M melanoma 66.9% | MDA-MB-231 breast 30.1% | SF-268 CNS 53% | UACC-257 melanoma 84.1% | M14 melanoma 15.4%

O=c1c2cc(F)ccc2sc2c(N3CCCCC3)nc3ccccc3c12
inactive: NCI-H23 lung 95.8% | NCI-H226 lung 86% | NCI-H322M lung 90.1% | HOP-62 NSCLC 99.3% | HOP-92 NSCLC 84.2% | NCI-H522 lung 98.5% | A549/ATCC NSCLC 96.2% | 786-0 renal 95.8% | COLO 205 colon 106% | DU-145 prostate 107% | K-562 leukemia 112% | MALME-3M melanoma 104% | MDA-MB-231 breast 98.9% | RXF 393 renal 104% | SF-268 CNS 102% | SF-295 CNS 101% | SF-539 CNS 102% | UACC-257 melanoma 97.3% | M14 melanoma 96.8%

BrCCCc1n(Cc2ccc3ccccc3c2)c2ccccc2[n+]1Cc1ccc2ccccc2c1
active: NCI-H23 lung -81.3% | NCI-H226 lung -72.6% | HOP-62 NSCLC -65.7% | HOP-92 NSCLC -77% | NCI-H522 lung -52.3% | A549/ATCC NSCLC -54.1% | 786-0 renal -90.7% | COLO 205 colon -61.2% | DU-145 prostate -62.4% | K-562 leukemia -13% | MALME-3M melanoma -73.2% | MDA-MB-231 breast -60.8% | RXF 393 renal -77.6% | SF-268 CNS -75.4% | SF-295 CNS -91.1% | SF-539 CNS -74.9% | UACC-257 melanoma -55.7% | M14 melanoma -60.4%
inactive: NCI-H322M lung 11.9%

COc1ccc(C(=O)C(C)C)c2ccccc12
inactive: NCI-H23 lung 101% | NCI-H226 lung 105% | NCI-H322M lung 117% | HOP-62 NSCLC 99.8% | HOP-92 NSCLC 83.6% | NCI-H522 lung 102% | A549/ATCC NSCLC 129% | 786-0 renal 100% | COLO 205 colon 113% | DU-145 prostate 104% | K-562 leukemia 92.7% | MALME-3M melanoma 115% | MDA-MB-231 breast 104% | RXF 393 renal 109% | SF-268 CNS 102% | SF-295 CNS 103% | SF-539 CNS 103% | UACC-257 melanoma 128% | M14 melanoma 104%

COC(=O)c1ccc2[nH]c(O)c(C(=Nc3ccc(N(C)C(=O)CN4CCN(C)CC4)cc3)c3ccccc3)c2c1
inactive: NCI-H23 lung 31.1% | NCI-H226 lung 19% | NCI-H322M lung 76.8% | HOP-62 NSCLC 26.1% | NCI-H522 lung 50.3% | A549/ATCC NSCLC 39.4% | COLO 205 colon 11.4% | DU-145 prostate 21.5% | MDA-MB-231 breast 22.6% | SF-268 CNS 27.7% | SF-295 CNS 27.3% | UACC-257 melanoma 35.4% | M14 melanoma 11.2%
active: 786-0 renal 1.61% | K-562 leukemia 9.67% | MALME-3M melanoma -6.01% | RXF 393 renal -39.3% | SF-539 CNS -25.5%

CCOC(=O)c1sc2ncc(-c3ccc(C)cc3)n2c1C
inactive: NCI-H23 lung 83% | NCI-H226 lung 78.2% | NCI-H322M lung 92.6% | HOP-62 NSCLC 87.9% | HOP-92 NSCLC 83.9% | NCI-H522 lung 86.2% | A549/ATCC NSCLC 97.3% | 786-0 renal 106% | COLO 205 colon 99.7% | DU-145 prostate 97.5% | K-562 leukemia 79.4% | MALME-3M melanoma 84.2% | MDA-MB-231 breast 85.6% | RXF 393 renal 107% | SF-268 CNS 106% | SF-295 CNS 96.7% | SF-539 CNS 93.8% | UACC-257 melanoma 98.3% | M14 melanoma 87.1%

Cc1ncc(C(=O)Nc2ccc(CN3CCN(C)CC3)c(C(F)(F)F)c2)cc1C#Cc1ccc(N)nc1
inactive: NCI-H322M lung 20.1% | HOP-62 NSCLC 18.7% | A549/ATCC NSCLC 11.3% | DU-145 prostate 18.1% | SF-295 CNS 18.5%
active: NCI-H23 lung 3.94% | NCI-H226 lung -3.96% | HOP-92 NSCLC -15.9% | NCI-H522 lung -8.12% | 786-0 renal -48.8% | COLO 205 colon 5.35% | K-562 leukemia 5.34% | MALME-3M melanoma -88.9% | MDA-MB-231 breast -64.3% | RXF 393 renal -60.2% | SF-268 CNS -11.9% | SF-539 CNS -39.3% | UACC-257 melanoma 0.961% | M14 melanoma -56.8%
